Among all 5,500 compounds or so, about 2,000 (36%) were called active. Not shown: some 18% with an inconclusive outcome. Rule as the data show it: active = normalized growth mostly below about 0.91 (no sharp cut-off); inconclusive = no clear call, values can overlap the other calls; inactive = mostly above about 0.92. The list shows a part of the results.
Assay: chemical genetic growth profiling, strain panel (AID 1159580);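 also: tested at 20 µM; growth read once vehicle control cultures reached saturation at 30 °C; 1 = growth at the plate median or of vehicle wells; lower values mean less growth of the strain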
Conditions: growth OD

Measured: normalized growth

C=C[C@H]1CN2CC[C@H]1C[C@H]2[C@H](O)c1ccnc2ccccc12
inactive: S. cerevisiae deletion strains, locus YJR075W, strain HOC1, hits give low values 1.02 | S. cerevisiae deletion strains, locus YKL009W, strain mrt4, hits give low values 1.01 | S. cerevisiae deletion strains, locus YKL068W, hits give low values 0.982 | S. cerevisiae deletion strains, locus YKL085W, strain MDH1 (second series), hits give low values 0.991 | S. cerevisiae deletion strains, locus YKL085W, strain MDH1, hits give low values 0.991 | S. cerevisiae deletion strains, locus YKL160W, strain elf1, hits give low values 0.989 | S. cerevisiae deletion strains, locus YKL190W, strain CNB1, hits give low values 0.986 | S. cerevisiae deletion strains, locus YKR001C, strain vps1, hits give low values 0.967 | S. cerevisiae deletion strains, locus YKR026C, strain gcn3, hits give low values 1 | S. cerevisiae deletion strains, locus YKR091W, strain srl3, hits give low values 1 | S. cerevisiae deletion strains, locus YLL001W, strain dnm1, hits give low values 0.972 | S. cerevisiae deletion strains, locus YLL026W, hits give low values 0.994 | S. cerevisiae deletion strains, locus YLL041C, strain sdh2, hits give low values 1 | S. cerevisiae deletion strains, locus YLR027C, strain aat2, hits give low values 1 | S. cerevisiae deletion strains, locus YLR039C, strain RIC1, hits give low values 0.99 | S. cerevisiae deletion strains, locus YLR058C, strain SHM2, hits give low values 1 | S. cerevisiae deletion strains, locus YLR102C, strain apc9, hits give low values 0.976 | S. cerevisiae deletion strains, locus YLR113W, strain HOG1, hits give low values 0.941 | S. cerevisiae deletion strains, locus YLR221C, strain rsa3, hits give low values 0.989 | S. cerevisiae deletion strains, locus YLR258W, strain gsy2, hits give low values 1.01 | S. cerevisiae deletion strains, locus YLR262C, strain YPT6 (second series), hits give low values 0.975 | S. cerevisiae deletion strains, locus YLR262C, strain YPT6, hits give low values 0.966 | S. cerevisiae deletion strains, locus YLR268W, strain sec22, hits give low values 0.981 | S. cerevisiae deletion strains, locus YLR320W, strain mms22, hits give low values 0.999 | S. cerevisiae deletion strains, locus YLR330W, strain CHS5, hits give low values 1 | S. cerevisiae deletion strains, locus YLR342W, strain FKS1 (second series), hits give low values 0.995 | S. cerevisiae deletion strains, locus YLR342W, strain FKS1, hits give low values 0.985 | S. cerevisiae deletion strains, locus YLR357W, strain rsc2, hits give low values 0.986 | S. cerevisiae deletion strains, locus YLR370C, strain arc18, hits give low values 0.995 | S. cerevisiae deletion strains, locus YLR371W, strain rom2, hits give low values 0.967 | S. cerevisiae deletion strains, locus YLR384C, strain iki3, hits give low values 0.988 | S. cerevisiae deletion strains, locus YLR418C, strain cdc73, hits give low values 1.03 | S. cerevisiae deletion strains, locus YML016C, strain PPZ1, hits give low values 1.01 | S. cerevisiae deletion strains, locus YML032C, strain rad52, hits give low values 0.97 | S. cerevisiae deletion strains, locus YML120C, strain ndi1, hits give low values 0.992 | S. cerevisiae deletion strains, locus YML124C, strain tub3, hits give low values 0.975 | S. cerevisiae deletion strains, locus YMR058W, strain fet3, hits give low values 0.983 | S. cerevisiae deletion strains, locus YMR078C, strain ctf18, hits give low values 0.965 | S. cerevisiae deletion strains, locus YMR125W, strain sto1, hits give low values 1 | S. cerevisiae deletion strains, locus YMR129W, hits give low values 1 | S. cerevisiae deletion strains, locus YMR205C, strain PFK2, hits give low values 1 | S. cerevisiae deletion strains, locus YMR223W, strain ubp8, hits give low values 0.978 | S. cerevisiae deletion strains, locus YMR231W, strain pep5, hits give low values 0.995 | S. cerevisiae deletion strains, locus YMR263W, strain SAP30, hits give low values 0.987 | S. cerevisiae deletion strains, locus YMR307W, strain GAS1, hits give low values 0.986 | S. cerevisiae deletion strains, locus YNL067W, strain RPL9B, hits give low values 1.01 | S. cerevisiae deletion strains, locus YNL071W, strain lat1, hits give low values 1 | S. cerevisiae deletion strains, locus YNL128W, strain TEP1, hits give low values 1.03 | S. cerevisiae deletion strains, locus YNL153C, strain GIM3, hits give low values 1.01 | S. cerevisiae deletion strains, locus YNL183C, strain NPR1, hits give low values 0.927 | S. cerevisiae deletion strains, locus YNL209W, strain ssb2, hits give low values 1.01 | S. cerevisiae deletion strains, locus YNL233W, strain BNI4, hits give low values 0.999 | S. cerevisiae deletion strains, locus YNL248C, strain rpa49, hits give low values 1.02 | S. cerevisiae deletion strains, locus YNL250W, strain rad50, hits give low values 0.989 | S. cerevisiae deletion strains, locus YNL271C, strain bni1, hits give low values 0.993 | S. cerevisiae deletion strains, locus YNL298W, strain CLA4, hits give low values 0.98 | S. cerevisiae deletion strains, locus YNL307C, strain MCK1, hits give low values 0.981 | S. cerevisiae deletion strains, locus YNL322C, strain KRE1 (second series), hits give low values 0.99 | S. cerevisiae deletion strains, locus YNL322C, strain KRE1, hits give low values 1 | S. cerevisiae deletion strains, locus YNR049C, strain mso1, hits give low values 1 | S. cerevisiae deletion strains, locus YNR052C, strain pop2, hits give low values 0.959 | S. cerevisiae deletion strains, locus YOL006C, strain TOP1, hits give low values 1.07 | S. cerevisiae deletion strains, locus YOL012C, strain htz1 0.823 | S. cerevisiae deletion strains, locus YOL147C, strain pex11, hits give low values 0.971 | S. cerevisiae deletion strains, locus YOR001W, strain rrp6, hits give low values 0.978 | S. cerevisiae deletion strains, locus YOR061W, strain CKA2, hits give low values 1.01 | S. cerevisiae deletion strains, locus YOR069W, strain VPS5, hits give low values 1.01 | S. cerevisiae deletion strains, locus YOR070C, strain gyp1, hits give low values 1 | S. cerevisiae deletion strains, locus YOR080W, strain dia2, hits give low values 0.99 | S. cerevisiae deletion strains, locus YOR083W, strain WHI5, hits give low values 0.948 | S. cerevisiae deletion strains, locus YOR106W, strain vam3, hits give low values 0.994 | S. cerevisiae deletion strains, locus YOR136W, strain idh2, hits give low values 0.973 | S. cerevisiae deletion strains, locus YOR144C, strain elg1, hits give low values 0.972 | S. cerevisiae deletion strains, locus YOR184W, strain ser1, hits give low values 0.977 | S. cerevisiae deletion strains, locus YOR231W, strain MKK1, hits give low values 0.972 | S. cerevisiae deletion strains, locus YOR265W, strain rbl2, hits give low values 0.994 | S. cerevisiae deletion strains, locus YOR270C, strain vph1, hits give low values 1.02 | S. cerevisiae deletion strains, locus YOR290C, strain snf2, hits give low values 0.996 | S. cerevisiae deletion strains, locus YOR316C, strain cot1, hits give low values 0.984 | S. cerevisiae deletion strains, locus YPL051W, strain arl3, hits give low values 1 | S. cerevisiae deletion strains, locus YPL055C, strain LGE1, hits give low values 1.01 | S. cerevisiae deletion strains, locus YPL078C, strain atp4, hits give low values 0.99 | S. cerevisiae deletion strains, locus YPL106C, strain sse1, hits give low values 0.994 | S. cerevisiae deletion strains, locus YPL240C, strain hsp82, hits give low values 1.01 | S. cerevisiae deletion strains, locus YPL241C, strain CIN2, hits give low values 0.992 | S. cerevisiae deletion strains, locus YPL256C, strain CLN2, hits give low values 0.97 | S. cerevisiae deletion strains, locus YPR119W, strain clb2, hits give low values 0.98 | S. cerevisiae deletion strains, locus YPR141C, strain kar3, hits give low values 0.983 | S. cerevisiae deletion strains, locus YPR163C, strain tif3, hits give low values 0.977 | S. cerevisiae deletion strains, locus YPR167C, strain met16, hits give low values 0.989 | S. cerevisiae deletion strains, strain wtn01, hits give low values 0.976 | S. cerevisiae strains, strain wild type, hits give low values 1
